MITF primary: inhibitors of human MITF | 0.91% of 650,000 active | AID 1259374 | inhibition, % at 2.6 µM | AlphaScreen MITF homodimerization, bead proximity signal | O75030; in the data active = inhibition above about 50%
GPR151 ag: human GPR151 activation; Q8TDV0; PathHunter beta-arrestin GPR151 cells, luminescence; activation, % at 11.2 µM; 1% of 650,000 active; AID 1508602; in the data active = activation above about 4.9%
Target sequence (Q8TDV0 whole entry, looked up): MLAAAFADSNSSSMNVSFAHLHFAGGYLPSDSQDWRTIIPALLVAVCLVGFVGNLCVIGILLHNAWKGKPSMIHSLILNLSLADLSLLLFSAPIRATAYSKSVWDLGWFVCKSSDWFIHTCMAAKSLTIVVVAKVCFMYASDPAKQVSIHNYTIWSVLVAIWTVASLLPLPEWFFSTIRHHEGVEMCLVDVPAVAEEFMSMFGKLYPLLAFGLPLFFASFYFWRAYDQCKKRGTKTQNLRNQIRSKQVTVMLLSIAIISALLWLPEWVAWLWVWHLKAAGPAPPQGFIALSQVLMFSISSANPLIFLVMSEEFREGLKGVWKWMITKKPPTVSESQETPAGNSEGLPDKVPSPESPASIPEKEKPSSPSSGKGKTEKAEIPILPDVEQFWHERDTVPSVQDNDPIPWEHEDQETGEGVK
TEAD-YAP inh: TEAD-YAP interaction inhibition. HEK-TIYL cells, TEAD-Gal4/YAP UAS-luciferase luminescence. 1.4% of 640,000 active. inhibition, % at 9.12 µM; in the data active = inhibition above about 32%
FBW7 activator: activators of human E3 ligase FBW7; 0.13% of 650,000 active; Q969H0; AlphaScreen FBW7–phospho-cyclin E peptide binding, activator screen; normalized activity (activation), % at 26.1 µM; in the data active = normalized activity above about 1.9%;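 also: purified mutant Fbw7 with reduced substrate affinity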
MITF confirm: human MITF inhibition, confirmation | shares compounds with MITF primary | AlphaScreen MITF homodimerization, biotin/His-MITF beads | inhibition, % at 2.6 µM | 16% of 4,700 active | AID 1259372;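 active = inhibition above a cutoff derived from the DMSO control wells, cut at about 28% in these data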;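 also: inhibitors lower the bead chemiluminescence by keeping MITF from dimerizing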
AlphaScreen DR: optically interferes with AlphaScreen signal in dose response; shares compounds with MITF primary; AlphaScreen optical interference counterscreen, cell-free; IC50, µM; 6% of 480 active; AID 1259373; call rule not given here
AS interf ctr: counter-screen: compounds optically interfering with AlphaScreen; 7.6% of 4,700 active; AID 1259376; inhibition, % at 2.6 µM; LysRS AlphaScreen counterscreen, signal interference, triplicate; shares compounds with MITF primary;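 active = inhibition above a cutoff derived from the DMSO control wells, cut at about 30% in these data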
Hits are given with their value; n = inactive; x = no result shown; ! = not active in a repeat. Compounds with a hit are over-represented: about 3.4% of the library has one in this group of screens.

SMILES	MITF primary	GPR151 ag	TEAD-YAP inh	FBW7 activator	MITF confirm	AS interf ctr	others
COCC(=O)N1CCCC(CNS(=O)(=O)c2ccc(OC)cc2)C1 (stereo not given)	n	n	n	n	x	x
CN1CCN(CCOc2ccc(Cl)c(Cl)c2)CC1	68.8	n	n	n	n	n
O=C1CCC(c2ccccc2)=NN1c1ccccn1	n	n	n	n	x	x
Cc1ccc(Cc2cnc(NC(=O)CCCOc3ccc(Cl)cc3)s2)cc1	n	n	n	n	x	x
COCCNC(=O)CSc1nnc(C)n1-c1ccccc1	n	n	n	n	x	x
Cc1sc2nc(C)n3c(=O)n(CC(=O)NCc4ccco4)nc3c2c1C	51	n	n	n	29	n	AlphaScreen DR=n
O=C(Nc1ccc(NC(=O)c2cccs2)cc1)c1ccco1	76	n	n	n	n	n
Cc1cccn2c(=O)c3cc(C(=O)NCc4cccnc4)c(=N)n(Cc4ccco4)c3nc12	n	n	n	n	x	x
COc1ccc(-c2ocnc2C(=O)NCCN2CCCCCC2)cc1OC	n	n	n	n	x	x
CCOC(=O)C1=C(C)N=c2s/c(=C\c3cc(Br)c(N(CC)CC)cc3OC)c(=O)n2C1c1ccc2c(c1)OCO2 (stereo not given)	n	n	n	n	x	x
O=C(O)c1cc([N+](=O)[O-])cc2c1-c1c(cc([N+](=O)[O-])cc1[N+](=O)[O-])/C2=C/c1ccco1	62	n	n	n	68	n	AlphaScreen DR=n
COc1cc(Nc2nc(SCC(=O)NCC3CCCO3)nc3ccccc23)cc(OC)c1 (stereo not given)	60	n	n	n	n	n
CCC1CN(CCC(=O)NCc2nc(-c3ccccc3)n[nH]2)Cc2cc(OC)ccc2O1 (stereo not given)	n	n	n	n	x	x
O=C(Cn1nnc(-c2ccccc2NC(=O)C2CC2)n1)Nc1ccccc1	n	n	n	n	x	x
O=C(NNS(=O)(=O)c1ccc2ccccc2c1)c1ccc(Br)cc1	n	n	n	n	x	x
Fc1ccccc1C1CCN(Cc2cccnc2)CC1	n	n	n	n	x	x
COc1ccc(C)cc1S(=O)(=O)N1CCC(C(=O)O)CC1	n	n	n	n	x	x
OC(CNCCN1CCOCC1)COc1ccccc1 (stereo not given)	75	n	n	n	n	n
CC1(c2ccccc2)CC(C)(C)N(C(=O)COc2ccccc2[N+](=O)[O-])c2ccccc21 (stereo not given)	n	n	n	n	x	x
C/C(=N\NC(=O)c1ccccc1Cl)c1ccc(C)o1	n	n	n	n	x	x
CCOc1ccc(OCC)c(S(=O)(=O)NCc2cccnc2)c1	57	n	n	n	n	n
Cc1[nH]c2ccccc2c1C(=O)COC(=O)CNC(=O)c1ccc(Br)o1	n	n	n	n	x	x
C=C/C=C(\C(C)=C(C)C)N(C(C)=O)C1=NCCCS1	65	n	n	n	n	n
NC(CSC1CCCCO1)C(=O)O (stereo not given)	n	n	n	n	x	x
Cc1cc(Cl)cc(Cl)c1OCCCCNCCN1CCOCC1	62	n	n	n	n	n
SMILES	MITF primary	GPR151 ag	TEAD-YAP inh	FBW7 activator	MITF confirm	AS interf ctr	others
COc1ccc(Nc2nc3nonc3nc2Nc2ccc(OC)cc2)cc1	n	n	n	n	x	x
O=C(Nc1nc2ccc(Br)cc2s1)c1ccccc1Cl	n	n	n	n	x	x
COc1ccccc1NC(=O)Cn1c(=O)n(Cc2ccc(F)cc2)c(=O)c2cccnc21	n	n	n	n	x	x
CCOc1ccccc1CN1CCC(N2CCC(C)CC2)CC1	70	n	n	n	n	n
CN1CCN(C2CCN(C(=O)c3ccc(F)cc3)CC2)CC1	57.5	n	n	n	n	n
O=C1N[C@@H](Cc2ccc(Cl)cc2)C(=O)N2CCN(Cc3ccccc3)C[C@H]12	n	n	n	n	x	x
O=C1O[C@H](C(O)CO)C(O)=C1O (stereo not given in full)	76!	n	n	n	47	n	AlphaScreen DR=n
Cc1cccc(OCC(=O)N(C)CCc2ccccn2)c1	62	n	n	n	n	n
c1ccc(C2CCC(N3CCN(C4CCCCC4)CC3)CC2)cc1 (stereo not given)	n	n	n	n	x	x
Cc1n[nH]c(=O)nc1NNc1ccc(C(=O)O)cc1	56.0	n	n	n	32.2	n	AlphaScreen DR=n
OCCN1CCN(c2cc(-c3ccccc3F)nc(-c3cccnc3)n2)CC1	n	n	n	n	x	x
N#Cc1ccccc1S(=O)(=O)N1CCN(CC(O)c2ccccc2)CC1 (stereo not given)	58.3	n	n	n	n	n
CC(C)[C@@H]1NC(=O)[C@H]2CN(C(=O)NC3CCCCC3)CCN2C1=O	71.3	n	n	n	68.2	n	AlphaScreen DR=n
O=C1c2c(O)cccc2Cc2cccc(O)c21	86!	n	n	n	116	n	AlphaScreen DR=n
Cc1ccccc1NCc1ccc(O)c2ncccc12	68	n	n	n	62	97
CN(C)c1ccc(CN(C(=O)c2ccccc2[N+](=O)[O-])C2CCS(=O)(=O)C2)cc1 (stereo not given)	n	n	n	n	x	x
Fc1ccccc1CN1CCC(N2CCN(c3ccccc3)CC2)CC1	53.1	n	n	n	n	n
Cc1cccc(-n2ncc3c(Nc4ccccc4)ncnc32)c1	n	n	n	n	x	x
O=C(N/C(=C\c1cccs1)C(=O)N1CC2CC(C1)c1cccc(=O)n1C2)c1ccc(F)cc1 (stereo not given)	n	n	n	n	x	x
COc1ccc(Cl)cc1NC(=O)CN1CCN(CC(=O)c2ccco2)CC1	53	n	n	n	n	n
COc1ccc(/C=C2\SC(=S)N(Cc3ccco3)C2=O)c(OC)c1OC	n	n	n	n	x	x
COc1cccc(C(=O)N2CCN(Cc3ccc(C)cc3)CC2)c1	58	n	n	n	n	n
CC(C(=O)N[C@@H](C)Cn1nc(-c2cccs2)oc1=O)c1ccccc1 (stereo not given in full)	n	n	n	n	x	x
Cc1cc(Cl)c(OCCOCCN2CCOCC2)c(Br)c1	72.0	n	n	n	n	n
CC1(C)C(=O)NCCN1C(=O)C1CCN(S(=O)(=O)c2ccc(F)cc2)CC1	68	n	n	n	n	n
SMILES	MITF primary	GPR151 ag	TEAD-YAP inh	FBW7 activator	MITF confirm	AS interf ctr	others
NCCCNc1c2c(nc3cc(-c4ccc(Cl)cc4)nn13)CCC2	54.2	n	n	n	n	n
O=[N+]([O-])c1c(Cl)ccc2nsnc12	n	n	n	n	x	x
COc1cccc(CN2CCN(Cc3cc(OC)ccc3OC)CC2)c1	75.0	n	n	n	n	n
CCC(C)c1ccccc1OCCNCCCOC (stereo not given)	58.2	n	n	n	n	n
COc1cccc(CN2CCN(Cc3ccc(C)cc3)CC2)c1OC	75.8	n	n	n	n	n
CC1CCc2sc(NC(=O)c3ccc(F)cc3)c(C(N)=O)c2C1 (stereo not given)	n	n	n	n	x	x
COc1cccc(CC2(CO)CCCN(Cc3cccc(C)n3)C2)c1 (stereo not given)	n	n	n	n	x	x
CCCS(=O)(=O)N1CCN(CC(=O)c2cccs2)CC1	66.6	n	n	n	n	n
OCCN1CCN(Cc2ccc(-c3ccccc3)cc2)CC1	61	n	n	n	n	n
CCCCOc1ccc(CN2CCN(CCOCCO)CC2)cc1	76	n	n	n	n	n
COc1ccccc1C(=O)NCCn1cc(SCC(=O)Nc2ccc(C)cc2)c2ccccc21	n	n	n	n	x	x
